Source: PubChem BioAssay AID1159580 (chemical genetic matrix, 2015)
In all, about 5,500 compounds went through this assay and about 2,000 (36%) were called active. About 18% were inconclusive and are not listed. No stated cut-off is given here; in the data, active means normalized growth mostly below about 0.91 (no sharp cut-off); inconclusive means no clear call, values can overlap the other calls; inactive means mostly above about 0.92. The list shows a part of the results.

Assay: chemical genetic growth profiling, strain panel (AID 1159580);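 further: tested at 20 µM; growth read once vehicle control cultures reached saturation at 30 °C; 1 = growth at the plate median or of vehicle wells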
Settings: S. cerevisiae deletion strains, growth OD

Measured: normalized growth

CC(=O)OCC(=O)[C@H]1CCC2C3CC=C4C[C@@H](O)CC[C@]4(C)C3CC[C@@]21C (some centres undefined)
inactive: locus YAL021C, strain ccr4, stronger effect = lower value 1.04 | locus YAL026C, strain drs2, stronger effect = lower value 0.971 | locus YAL030W, strain snc1, stronger effect = lower value 0.993 | locus YBL061C, strain skt5, stronger effect = lower value 0.969 | locus YBR023C, strain chs3, stronger effect = lower value 0.97 | locus YBR171W, strain sec66, stronger effect = lower value 1 | locus YBR279W, strain paf1, stronger effect = lower value 0.998 | locus YCL016C, strain dcc1, stronger effect = lower value 0.983 | locus YCR088W, strain abp1, stronger effect = lower value 0.965 | locus YDL040C, strain nat1, stronger effect = lower value 1.01 | locus YDR001C, strain nth1, stronger effect = lower value 1.01 | locus YDR069C, strain doa4, stronger effect = lower value 1.02 | locus YDR297W, strain sur2, stronger effect = lower value 1.02 | locus YDR334W, strain swr1, stronger effect = lower value 1.01 | locus YEL037C, strain rad23, stronger effect = lower value 0.999 | locus YEL061C, strain CIN8 (second series), stronger effect = lower value 0.945 | locus YER015W, strain faa2, stronger effect = lower value 1.01 | locus YER016W, strain bim1, stronger effect = lower value 0.967 | locus YER111C, strain swi4, stronger effect = lower value 0.986 | locus YFR010W, strain ubp6, stronger effect = lower value 0.976 | locus YGL167C, strain pmr1, stronger effect = lower value 1 | locus YGL173C, strain kem1, stronger effect = lower value 0.953 | locus YGL227W, strain vid30, stronger effect = lower value 0.935 | locus YGL240W, strain doc1, stronger effect = lower value 0.927 | locus YGL253W, strain hxk2, stronger effect = lower value 0.937 | locus YHR013C, strain ard1, stronger effect = lower value 0.87 | locus YHR027C, strain rpn1, stronger effect = lower value 1.05 | locus YHR030C, strain SLT2, stronger effect = lower value 0.896 | locus YHR079C, strain IRE1, stronger effect = lower value 0.915 | locus YJL092W, strain hpr5, stronger effect = lower value 0.931 | locus YJL095W, strain BCK1 (second series), stronger effect = lower value 0.97 | locus YJL095W, strain BCK1, stronger effect = lower value 0.956 | locus YJL115W, strain asf1, stronger effect = lower value 1.02 | locus YJL154C, strain vps35, stronger effect = lower value 1.01 | locus YJR066W, strain TOR1, stronger effect = lower value 0.913 | locus YKL160W, strain elf1, stronger effect = lower value 0.946 | locus YKR026C, strain gcn3, stronger effect = lower value 1.01 | locus YKR091W, strain srl3, stronger effect = lower value 1.02 | locus YLL026W, stronger effect = lower value 0.935 | locus YLR113W, strain HOG1, stronger effect = lower value 0.882 | locus YLR258W, strain gsy2, stronger effect = lower value 0.963 | locus YLR357W, strain rsc2, stronger effect = lower value 1.04 | locus YLR370C, strain arc18, stronger effect = lower value 1 | locus YLR384C, strain iki3, stronger effect = lower value 1.02 | locus YMR058W, strain fet3, stronger effect = lower value 0.924 | locus YMR129W, stronger effect = lower value 0.998 | locus YMR231W, strain pep5, stronger effect = lower value 1.02 | locus YNL183C, strain NPR1, stronger effect = lower value 0.956 | locus YNL248C, strain rpa49, stronger effect = lower value 0.899 | locus YNL322C, strain KRE1 (second series), stronger effect = lower value 1.02 | locus YNR049C, strain mso1, stronger effect = lower value 0.991 | locus YOR001W, strain rrp6, stronger effect = lower value 1.02 | locus YOR070C, strain gyp1, stronger effect = lower value 1.03 | locus YOR080W, strain dia2, stronger effect = lower value 1.01 | locus YOR106W, strain vam3, stronger effect = lower value 0.913 | locus YOR231W, strain MKK1, stronger effect = lower value 0.942 | locus YOR265W, strain rbl2, stronger effect = lower value 0.979 | locus YPL051W, strain arl3, stronger effect = lower value 1 | locus YPL240C, strain hsp82, stronger effect = lower value 1.03 | locus YPL256C, strain CLN2, stronger effect = lower value 0.906
active: locus YBR009C, strain hhf1, stronger effect = lower value 0.819 | locus YBR231C, strain swc5, stronger effect = lower value 0.894 | locus YCL011C, strain gbp2, stronger effect = lower value 0.858 | locus YCL061C, strain MRC1, stronger effect = lower value 0.893 | locus YCL069W, strain vba3, stronger effect = lower value 0.893 | locus YDL005C, strain med2, stronger effect = lower value 0.885 | locus YDR137W, strain rgp1, stronger effect = lower value 0.742 | locus YDR159W, strain sac3, stronger effect = lower value 0.753 | locus YDR195W, strain ref2 1.4 [resistant] | locus YDR335W, strain msn5, stronger effect = lower value 0.908 | locus YDR392W, strain spt3, stronger effect = lower value 0.142 | locus YEL003W, strain gim4, stronger effect = lower value 0.894 | locus YER155C, strain BEM2 (second series), stronger effect = lower value 0.337 | locus YHR142W, strain chs7, stronger effect = lower value 0.593 | locus YJL129C, strain trk1, stronger effect = lower value 0.696 | locus YJL164C, strain tpk1, stronger effect = lower value 0.853 | locus YJL166W, strain qcr8, stronger effect = lower value 0.826 | locus YLL001W, strain dnm1, stronger effect = lower value 0.829 | locus YLL041C, strain sdh2, stronger effect = lower value 1.07 [resistant] | locus YLR027C, strain aat2, stronger effect = lower value 0.921 | locus YLR221C, strain rsa3, stronger effect = lower value 0.816 | locus YLR262C, strain YPT6 (second series), stronger effect = lower value 0.583 | locus YLR320W, strain mms22, stronger effect = lower value 0.435 | locus YLR342W, strain FKS1, stronger effect = lower value 0.762 | locus YML120C, strain ndi1, stronger effect = lower value 0.805 | locus YMR125W, strain sto1, stronger effect = lower value 0.829 | locus YMR205C, strain PFK2, stronger effect = lower value 0.833 | locus YNL071W, strain lat1, stronger effect = lower value 0.175 | locus YNL209W, strain ssb2, stronger effect = lower value 1.08 [resistant] | locus YOR083W, strain WHI5, stronger effect = lower value 0.885 | locus YOR270C, strain vph1, stronger effect = lower value 0.669 | locus YOR290C, strain snf2, stronger effect = lower value 0.862 | locus YPL078C, strain atp4, stronger effect = lower value 0.887 | locus YPL106C, strain sse1, stronger effect = lower value 1.3 [resistant]
